biological target: T1, USP38 (UniProt Q8NB14); assay: log2 ratio of Biotin-Ahx-Ub-VS probe labelling (compound/DMSO); higher = less target engagement, active = hit call of the paper (q ≤ 0.05, log2 ratio ≤ -1); conditions: compound concentration: 50uM; treatment time: 3 h
T1 sequence (whole entry): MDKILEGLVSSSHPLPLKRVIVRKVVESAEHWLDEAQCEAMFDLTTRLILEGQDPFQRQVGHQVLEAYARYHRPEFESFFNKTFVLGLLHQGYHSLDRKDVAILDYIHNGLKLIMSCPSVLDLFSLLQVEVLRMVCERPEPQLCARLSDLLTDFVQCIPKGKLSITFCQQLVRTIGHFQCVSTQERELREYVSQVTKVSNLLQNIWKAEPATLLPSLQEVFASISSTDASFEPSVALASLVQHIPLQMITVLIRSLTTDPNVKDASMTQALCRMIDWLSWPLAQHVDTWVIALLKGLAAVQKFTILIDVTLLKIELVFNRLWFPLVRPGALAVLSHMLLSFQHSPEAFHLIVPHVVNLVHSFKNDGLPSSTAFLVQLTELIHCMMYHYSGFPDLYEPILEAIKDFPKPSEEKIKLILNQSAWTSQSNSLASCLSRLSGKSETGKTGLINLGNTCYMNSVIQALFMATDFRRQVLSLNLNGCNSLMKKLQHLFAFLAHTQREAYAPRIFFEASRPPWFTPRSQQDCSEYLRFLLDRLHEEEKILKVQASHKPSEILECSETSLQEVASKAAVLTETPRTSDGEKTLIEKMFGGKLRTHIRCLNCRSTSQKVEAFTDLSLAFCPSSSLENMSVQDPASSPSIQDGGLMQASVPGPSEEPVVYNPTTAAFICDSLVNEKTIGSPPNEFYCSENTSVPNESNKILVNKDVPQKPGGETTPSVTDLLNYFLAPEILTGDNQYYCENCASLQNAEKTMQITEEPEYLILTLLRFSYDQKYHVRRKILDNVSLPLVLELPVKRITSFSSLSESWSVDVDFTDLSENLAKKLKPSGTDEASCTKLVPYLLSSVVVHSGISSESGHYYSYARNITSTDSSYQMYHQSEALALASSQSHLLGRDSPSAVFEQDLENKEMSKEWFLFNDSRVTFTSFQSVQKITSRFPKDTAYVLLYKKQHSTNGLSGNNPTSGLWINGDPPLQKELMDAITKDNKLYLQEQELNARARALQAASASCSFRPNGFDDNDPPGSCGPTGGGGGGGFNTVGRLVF
Description: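 Round 2 competitive ABPP in HEK293T lysate. Compounds were tested at 50 and 200 µM for 3 h, followed by Biotin-Ahx-Ub-VS enrichment and diaPASEF LC-MS/MS. Values are the average log2 ratio (compound/DMSO) from an unpaired t-test (n=3 treated, n=26 DMSO).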

log2 ratio of Biotin-Ahx-Ub-VS probe labelling, inactive:
COc1cccc(CN(C)C(=O)CCl)c1 0.0582
CCC1c2ccsc2CCN1C(=O)CCl (configuration not stated) 0.124
Cl.Cn1ncc2c1CCCC2NC(=O)CCl (configuration not stated) 0.328
Cl.O=C(CCl)N1CCc2ncncc2C1 -0.214
CN1c2ccccc2C(NC(=O)CCl)CS1(=O)=O (configuration not stated) -0.19
O=C(CCl)NC1CCOc2ccccc21 (configuration not stated) 0.0839

same assay, conditions: compound concentration: 200uM; treatment time: 3 h

log2 ratio of Biotin-Ahx-Ub-VS probe labelling, inactive:
COc1cccc(CN(C)C(=O)CCl)c1 -0.322
CCC1c2ccsc2CCN1C(=O)CCl (configuration not stated) -0.277
Cl.Cn1ncc2c1CCCC2NC(=O)CCl (configuration not stated) -0.153
Cl.O=C(CCl)N1CCc2ncncc2C1 -0.296
CN1c2ccccc2C(NC(=O)CCl)CS1(=O)=O (configuration not stated) -0.231
O=C(CCl)NC1CCOc2ccccc21 (configuration not stated) -0.0989
